About 79,000 compounds went through this panel and 15% of them were active in at least one assay; those are over-represented in the sample as a whole. Calls of active or inactive are those of the source. Cut-off read from the data, not from the text of the source: active = growth inhibition above about 70%; inactive = the rest.
Assay: NCI Yeast Anticancer Drug Screen. Data for the rad50 strain (AID 155);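 note: 0% = growth of vehicle-only cultures of the same strain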
Details: S. cerevisiae rad50 strain growth inhibition; at 11.0 µM; hits give high values
Method in brief: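 Compounds were tested on a yeast strain with an engineered DNA damage repair alteration; the reported value is growth inhibition normalised to vehicle treatment.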

**Q.** For COc1ccc2nc3cccc([N+](=O)[O-])c3c(NCCNCCN(C)C)c2c1, which growth inhibition is on record?
**A.** -12% (inactive)

**Q.** With Cc1cccc(/C=N/NC(=S)NC2CCCCC2)n1 as the molecule, how does the growth inhibition read?
**A.** -33% (inactive)

**Q.** With COC(=O)C(=O)c1c(-c2ccc(Cl)c(Cl)c2)[nH]c2[nH]n(-c3ccccc3)c(=O)c2c1=O as the molecule, how does the growth inhibition read?
**A.** 22% (inactive)

**Q.** Which growth inhibition does the source give for c1ccc([P+](CCN2Cc3ccccc3C2)(c2ccccc2)c2ccccc2)cc1 here?
**A.** 61% (inactive)

**Q.** With Cc1cc(C)c2[s+]snc2c1 as the molecule, how does the growth inhibition read?
**A.** 3% (inactive)

**Q.** With CC(C)(Br)C(=O)/C=C/c1ccccc1 as the molecule, how does the growth inhibition read?
**A.** 26% (inactive)

**Q.** With Cc1ccc(S(=O)(=O)NC(=O)C2C(=O)CC3(CCCCC3)CC2=O)cc1 as the molecule, how does the growth inhibition read?
**A.** -23% (inactive)

**Q.** With NC(=S)N1N=C2c3ccccc3CC[C@H]2[C@@H]1c1ccc(Cl)cc1 as the molecule, how does the growth inhibition read?
**A.** 29% (inactive)

**Q.** Which growth inhibition does the source give for O=[N+]([O-])/C=C/c1cc2ccc3ccccc3c2[nH]1 here?
**A.** 78% (active)

**Q.** For O=C1C(=C2CCCC2)CCC1CN1CCCCC1 (configuration not stated), which growth inhibition is on record?
**A.** 9% (inactive)

**Q.** Which growth inhibition does the source give for OC(CC(O)(C(F)(F)F)C(F)(F)F)c1ccc(C(O)CC(O)(C(F)(F)F)C(F)(F)F)cc1 (configuration not stated) here?
**A.** 92% (active)

**Q.** With COc1cc2c(cc1OC)[C@@H](Nc1ccc(C#N)cc1)C1COC(=O)[C@@H]1C2c1cc(OC)c(O)c(OC)c1 (some centres not stated) as the molecule, how does the growth inhibition read?
**A.** 90% (active)

**Q.** With O=c1cccccc1[O-].O=c1cccccc1[O-].O=c1cccccc1[O-].[Eu+3] as the molecule, how does the growth inhibition read?
**A.** 71% (active)

**Q.** For O=C1c2ccccc2C(=O)c2sc(Nc3ccccc3Cl)nc21, which growth inhibition is on record?
**A.** 78% (active)

**Q.** For NC(CCCCCCCCCCCCC(N)C(=O)c1ccccc1)C(=O)c1ccccc1 (configuration not stated), which growth inhibition is on record?
**A.** 81% (active)

**Q.** For CC1=C(C)C(=O)C2=C(OCCO2)C1=O, which growth inhibition is on record?
**A.** 7% (inactive)

**Q.** For c1ccc(-c2cc(C3CO3)c3ccccc3n2)cc1 (configuration not stated), which growth inhibition is on record?
**A.** -4% (inactive)

**Q.** Which growth inhibition does the source give for S=C1C(=Nc2ccccc2)N(c2ccccc2)/C(=N\c2ccccn2)N1c1ccccc1 here?
**A.** 46% (inactive)

**Q.** For CCC(OC(C)=O)C1CC(C(C)C)CCC1C (configuration not stated), which growth inhibition is on record?
**A.** 5% (inactive)

**Q.** With CC(C)=CCc1c2c(c(O)c3c(=O)c(-c4ccc(O)c(O)c4)coc13)C=CC(C)(C)O2 as the molecule, how does the growth inhibition read?
**A.** 93% (active)

**Q.** Which growth inhibition does the source give for O=C(NC(N1CCN(c2cc3c(cc2F)c(=O)c(C(=O)O)cn3C2CC2)CC1)(C(F)(F)F)C(F)(F)F)c1ccccc1 here?
**A.** 19% (inactive)

**Q.** For Fc1cc(F)c(F)c(S)c1F, which growth inhibition is on record?
**A.** -32% (inactive)

**Q.** With COc1ccc2cc3c4cc5c(cc4cc[n+]3cc2c1OC)OCO5 as the molecule, how does the growth inhibition read?
**A.** 88% (active)

**Q.** With CCCCCCCCNCCCCCCCC as the molecule, how does the growth inhibition read?
**A.** 96% (active)

**Q.** With Nc1cc(Cl)ccc1Nc1ccccc1 as the molecule, how does the growth inhibition read?
**A.** -8% (inactive)

**Q.** For O=C(/C(=C/c1ccc(O)cc1)c1ccccc1)c1ccccc1, which growth inhibition is on record?
**A.** 53% (inactive)

**Q.** For O=Cc1ccccc1C=O, which growth inhibition is on record?
**A.** 19% (inactive)

**Q.** Which growth inhibition does the source give for C1=CCN([B-](c2ccccc2)[C+]2CCCCC2)C=C1 here?
**A.** 16% (inactive)

**Q.** For CC/C(=C(\c1ccccc1)c1ccc(OCC[N+](C)(C)C)cc1)c1ccccc1, which growth inhibition is on record?
**A.** 97% (active)

**Q.** With O=S(=O)(c1cccc(C(F)(F)F)c1)N1c2ccccc2-n2cccc2C1c1cccnc1 (configuration not stated) as the molecule, how does the growth inhibition read?
**A.** 85% (active)

**Q.** Which growth inhibition does the source give for Nc1ccc2c(c1)C(=O)c1c(F)cccc1-2 here?
**A.** 30% (inactive)

**Q.** Which growth inhibition does the source give for CN(C)/C(=N/C(=S)Nc1ccccc1)SCc1ccccc1 here?
**A.** -7% (inactive)

**Q.** With CCN(CC)C(=S)N/N=C(\C)c1ccccc1O as the molecule, how does the growth inhibition read?
**A.** 22% (inactive)

**Q.** With CC(C)OC(=O)NNc1cc(Cl)ccc1Cl as the molecule, how does the growth inhibition read?
**A.** 41% (inactive)

**Q.** With CC(C)CCC[C@@H](C)[C@H]1CC[C@H]2[C@@H]3CC[C@H]4C[C@H](N)CC[C@]4(C)[C@H]3CC[C@]12C as the molecule, how does the growth inhibition read?
**A.** 4% (inactive)

**Q.** With O=C1c2ccccc2-c2ccc(N=Cc3ccccc3)cc21 as the molecule, how does the growth inhibition read?
**A.** 26% (inactive)

Same assay, conditions: S. cerevisiae rad50 strain growth inhibition; at 33.0 µM; hits give high values

**Q.** For COc1ccc2nc3cccc([N+](=O)[O-])c3c(NCCNCCN(C)C)c2c1, which growth inhibition is on record?
**A.** -4% (inactive)

**Q.** With Cc1cccc(/C=N/NC(=S)NC2CCCCC2)n1 as the molecule, how does the growth inhibition read?
**A.** 13% (inactive)

**Q.** For COC(=O)C(=O)c1c(-c2ccc(Cl)c(Cl)c2)[nH]c2[nH]n(-c3ccccc3)c(=O)c2c1=O, which growth inhibition is on record?
**A.** 40% (inactive)

**Q.** With c1ccc([P+](CCN2Cc3ccccc3C2)(c2ccccc2)c2ccccc2)cc1 as the molecule, how does the growth inhibition read?
**A.** 61% (inactive)

**Q.** Which growth inhibition does the source give for Cc1cc(C)c2[s+]snc2c1 here?
**A.** 9% (inactive)

**Q.** Which growth inhibition does the source give for CC(C)(Br)C(=O)/C=C/c1ccccc1 here?
**A.** 34% (inactive)

**Q.** For Cc1ccc(S(=O)(=O)NC(=O)C2C(=O)CC3(CCCCC3)CC2=O)cc1, which growth inhibition is on record?
**A.** 5% (inactive)

**Q.** With NC(=S)N1N=C2c3ccccc3CC[C@H]2[C@@H]1c1ccc(Cl)cc1 as the molecule, how does the growth inhibition read?
**A.** 36% (inactive)

**Q.** For O=[N+]([O-])/C=C/c1cc2ccc3ccccc3c2[nH]1, which growth inhibition is on record?
**A.** 83% (active)

**Q.** For O=C1C(=C2CCCC2)CCC1CN1CCCCC1 (configuration not stated), which growth inhibition is on record?
**A.** 60% (inactive)

**Q.** For OC(CC(O)(C(F)(F)F)C(F)(F)F)c1ccc(C(O)CC(O)(C(F)(F)F)C(F)(F)F)cc1 (configuration not stated), which growth inhibition is on record?
**A.** 98% (active)

**Q.** For COc1cc2c(cc1OC)[C@@H](Nc1ccc(C#N)cc1)C1COC(=O)[C@@H]1C2c1cc(OC)c(O)c(OC)c1 (some centres not stated), which growth inhibition is on record?
**A.** 93% (active)

**Q.** With O=c1cccccc1[O-].O=c1cccccc1[O-].O=c1cccccc1[O-].[Eu+3] as the molecule, how does the growth inhibition read?
**A.** 97% (active)

**Q.** With O=C1c2ccccc2C(=O)c2sc(Nc3ccccc3Cl)nc21 as the molecule, how does the growth inhibition read?
**A.** 98% (active)

**Q.** Which growth inhibition does the source give for NC(CCCCCCCCCCCCC(N)C(=O)c1ccccc1)C(=O)c1ccccc1 (configuration not stated) here?
**A.** 85% (active)

**Q.** For CC1=C(C)C(=O)C2=C(OCCO2)C1=O, which growth inhibition is on record?
**A.** 33% (inactive)

**Q.** Which growth inhibition does the source give for c1ccc(-c2cc(C3CO3)c3ccccc3n2)cc1 (configuration not stated) here?
**A.** 36% (inactive)

**Q.** Which growth inhibition does the source give for S=C1C(=Nc2ccccc2)N(c2ccccc2)/C(=N\c2ccccn2)N1c1ccccc1 here?
**A.** 98% (active)

**Q.** For CCC(OC(C)=O)C1CC(C(C)C)CCC1C (configuration not stated), which growth inhibition is on record?
**A.** 4% (inactive)

**Q.** Which growth inhibition does the source give for CC(C)=CCc1c2c(c(O)c3c(=O)c(-c4ccc(O)c(O)c4)coc13)C=CC(C)(C)O2 here?
**A.** 93% (active)

**Q.** With O=C(NC(N1CCN(c2cc3c(cc2F)c(=O)c(C(=O)O)cn3C2CC2)CC1)(C(F)(F)F)C(F)(F)F)c1ccccc1 as the molecule, how does the growth inhibition read?
**A.** 88% (active)

**Q.** Which growth inhibition does the source give for Fc1cc(F)c(F)c(S)c1F here?
**A.** 25% (inactive)

**Q.** Which growth inhibition does the source give for COc1ccc2cc3c4cc5c(cc4cc[n+]3cc2c1OC)OCO5 here?
**A.** 94% (active)

**Q.** Which growth inhibition does the source give for CCCCCCCCNCCCCCCCC here?
**A.** 98% (active)

**Q.** For Nc1cc(Cl)ccc1Nc1ccccc1, which growth inhibition is on record?
**A.** 16% (inactive)

**Q.** With O=C(/C(=C/c1ccc(O)cc1)c1ccccc1)c1ccccc1 as the molecule, how does the growth inhibition read?
**A.** 98% (active)

**Q.** With O=Cc1ccccc1C=O as the molecule, how does the growth inhibition read?
**A.** 28% (inactive)

**Q.** Which growth inhibition does the source give for C1=CCN([B-](c2ccccc2)[C+]2CCCCC2)C=C1 here?
**A.** 70% (active)

**Q.** With CC/C(=C(\c1ccccc1)c1ccc(OCC[N+](C)(C)C)cc1)c1ccccc1 as the molecule, how does the growth inhibition read?
**A.** 98% (active)

**Q.** With O=S(=O)(c1cccc(C(F)(F)F)c1)N1c2ccccc2-n2cccc2C1c1cccnc1 (configuration not stated) as the molecule, how does the growth inhibition read?
**A.** 92% (active)

**Q.** Which growth inhibition does the source give for Nc1ccc2c(c1)C(=O)c1c(F)cccc1-2 here?
**A.** 87% (active)

**Q.** With CN(C)/C(=N/C(=S)Nc1ccccc1)SCc1ccccc1 as the molecule, how does the growth inhibition read?
**A.** 8% (inactive)

**Q.** With CCN(CC)C(=S)N/N=C(\C)c1ccccc1O as the molecule, how does the growth inhibition read?
**A.** 98% (active)

**Q.** Which growth inhibition does the source give for CC(C)OC(=O)NNc1cc(Cl)ccc1Cl here?
**A.** 36% (inactive)

**Q.** For CC(C)CCC[C@@H](C)[C@H]1CC[C@H]2[C@@H]3CC[C@H]4C[C@H](N)CC[C@]4(C)[C@H]3CC[C@]12C, which growth inhibition is on record?
**A.** -2% (inactive)

**Q.** With O=C1c2ccccc2-c2ccc(N=Cc3ccccc3)cc21 as the molecule, how does the growth inhibition read?
**A.** 66% (inactive)
